Compound activity (PubChem)
USP8 block – blocks human USP8 ubiquitin-rhodamine cleavage; purified USP8, Ub-rhodamine cleavage fluorescence, 30 min; inhibition, % at 20 µM; hit rate 4.2% among 47,000; AID 1645853
OTUD3 block – inhibitors of human OTUD3 deubiquitinase | Q5T2D3 | AID 1645858 | inhibition, % at 25 µM | purified OTUD3, Ub-rhodamine fluorescence, 2 h | hit rate 0.7% among 47,000
Target sequence (Q5T2D3 whole entry, looked up): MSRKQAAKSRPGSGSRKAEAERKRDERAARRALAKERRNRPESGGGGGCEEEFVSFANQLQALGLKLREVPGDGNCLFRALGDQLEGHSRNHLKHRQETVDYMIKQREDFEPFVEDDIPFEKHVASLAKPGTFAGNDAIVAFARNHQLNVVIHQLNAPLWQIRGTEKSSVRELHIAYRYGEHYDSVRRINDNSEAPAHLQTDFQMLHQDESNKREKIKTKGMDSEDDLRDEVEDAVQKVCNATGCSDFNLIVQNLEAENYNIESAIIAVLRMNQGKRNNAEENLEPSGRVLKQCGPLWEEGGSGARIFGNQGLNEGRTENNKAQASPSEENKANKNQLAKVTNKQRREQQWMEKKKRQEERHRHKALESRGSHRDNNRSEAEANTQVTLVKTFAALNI
UCHL1 inh – inhibitors of human UCHL1 deubiquitinase; P09936; purified UCHL1, Ub-rhodamine cleavage fluorescence; inhibition, % at 20 µM; hit rate 0.2% among 47,000; AID 1645859
Target sequence (P09936 whole entry, looked up): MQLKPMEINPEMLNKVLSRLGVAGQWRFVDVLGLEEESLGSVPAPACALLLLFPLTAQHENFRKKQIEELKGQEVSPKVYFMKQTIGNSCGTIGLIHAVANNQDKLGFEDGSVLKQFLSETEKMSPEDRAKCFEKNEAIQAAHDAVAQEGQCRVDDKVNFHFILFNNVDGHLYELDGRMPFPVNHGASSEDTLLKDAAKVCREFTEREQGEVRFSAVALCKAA
USP7 block – blocks human USP7 ubiquitin-rhodamine cleavage; inhibition, % at 20 µM; Q93009; AID 1645854; purified USP7, Ub-rhodamine cleavage fluorescence; hit rate 0.3% among 47,000
USP10 block – blocks human USP10 ubiquitin-rhodamine cleavage. hit rate 1.1% among 47,000. purified USP10, Ub-rhodamine fluorescence, 60 min. inhibition, % at 20 µM. Q14694. AID 1645856
Starred values were filed as active, the others as inactive; . = not tested or not shown. An excerpt weighted towards active compounds, which were near 4.9% of everything screened. No stated cut-off is given here; in the data, active means inhibition above about 30%; inactive means the rest.

SMILES | USP8 block | OTUD3 block | UCHL1 inh | USP7 block | USP10 block
Cc1cc(C)cc(OCCC(=O)N2CCC(C(N)=O)CC2)c1 | -5.6 | -4.4 | -0.8 | 2.8 | 0.0
CC(C)C(NC(=O)COc1ccccc1)C(=O)N1CCc2[nH]c3ccccc3c2C1 (stereo not drawn) | 63.0* | -25.1 | -3.1 | -10.4 | -3.8
O=C(NCc1cccc(F)c1)C1CCN(c2cnccn2)CC1 | 1.6 | 5.4 | 3.1 | . | -3.7
CSc1cccc(NC(=O)COc2cccc3ccccc23)c1 | 42.6* | 14.5 | 9.5 | 14.7 | 26.0
O=C(COc1ccc(Cl)cc1)Nc1noc(-c2ccccc2)n1 | 88.0* | -0.7 | 13.7 | 29.9 | 49.7*
O=S1(=O)Cc2cnc(NCC3CC3)nc2[C@H]2CN(Cc3ccccc3)C[C@H]21 | -14.3 | -24.3 | -9.1 | -14.6 | -5.5
CC(C)N1CCN(C(=O)CN2CCC3(CCC2=O)NC(=O)c2ccccc2N3)CC1 (stereo not drawn) | 31.8* | 8.5 | 1.3 | 6.5 | 1.1
COc1ccc([N+](=O)[O-])cc1NC(=O)COC(=O)C1CCCN1S(=O)(=O)c1ccc(Cl)cc1 (stereo not drawn) | -18.9 | 3.8 | 3.1 | 0.1 | 6.2
Cc1nccn1-c1cncc(C2CCCN2C(=O)Cc2c[nH]c3ccccc23)n1 (stereo not drawn) | 10.0 | 14.6 | -1.7 | 0.6 | -3.5
O=C(CC(C(=O)c1ccccc1)c1cccs1)c1ccc(Cl)cc1 (stereo not drawn) | -59.3 | 1.6 | -13.3 | 2.2 | 3.1
Cc1ccc(NC(=O)CC2=NC(=O)C(CC(=O)Nc3ccccc3C)S2)cc1 (stereo not drawn) | 39.3* | 3.0 | 3.2 | -1.1 | 20.2
CC(O)(CS(=O)(=O)Cc1ccccc1)C(=O)Nc1cccc(C(F)(F)F)c1 (stereo not drawn) | -1.1 | -2.4 | -2.0 | -8.7 | 0.1
CN1[C@@H](CCC(=O)N2CCC(O)CC2)CNC(=O)[C@@H]2[C@H]1CCN2Cc1cccc(OC(F)(F)F)c1 | 35.5* | -12.5 | 4.2 | -21.7 | -1.5
COC(=O)CNC(=O)c1cnc(Nc2ccccc2OC)c2ccccc12 | 16.0 | 1.2 | 3.3 | -1.3 | -0.5
O=C(Nc1nc(-c2ccccc2)ns1)c1ccc(F)cc1 | -0.4 | 6.6 | 2.7 | 7.6 | 3.9
Cc1nc(C2CCCN2C(=O)c2ccccn2)nc2c1CC(=O)N2CCc1ccccc1F (stereo not drawn) | 61.1* | -80.0 | -3.9 | -12.7 | -6.7
O=C(CSc1nc2c(cnn2-c2ccccc2)c(=O)[nH]1)Nc1ccc(Cl)cc1F | 79.6* | 7.6 | 1.2 | -32.0 | 9.1
Cc1cccc(C(=O)OCC(=O)NCCc2ccccc2)c1O | 14.7 | 14.7 | 1.7 | 1.6 | 3.7
CCOC(=O)N1CCN(C(=O)c2ccc(NCc3ccc(F)cc3)c(S(=O)(=O)Nc3cccc(C(F)(F)F)c3)c2)CC1 | 16.9 | -0.5 | 7.6 | 8.1 | 56.5*
CCc1ccc(OCC(=O)Nc2cccc(-c3nc4ccccc4s3)c2)cc1 | -7.2 | 5.4 | 1.5 | 2.7 | 4.9
CCCc1cc(C2CCCN2C(=O)c2cc(-c3ccccc3)no2)no1 (stereo not drawn) | 6.2 | 15.6 | 4.5 | 0.6 | 2.5
Cc1ccc(NC(=O)Nc2ccc(C)n(CC(=O)Nc3ccc(C)c(C)c3)c2=O)cc1 | 92.5* | -2.7 | 4.7 | 42.8* | 65.9*
Cc1sc(NC(=O)C2CCCC2)nc1-c1ccc2c(c1)CCN2C(=O)C1CCCCC1 | 11.5 | 5.2 | 4.3 | -0.8 | 5.7
CC1CCN(c2cc(-n3cnc(C(=O)N4CCCC(C)C4)c3)ncn2)CC1 (stereo not drawn) | -0.7 | -2.4 | -1.8 | -8.9 | 0.6
COc1ccc(-c2c(C)nc3c(-c4ccsc4)cnn3c2N)cc1 | 31.5* | 7.0 | -0.5 | 2.0 | 3.0
SMILES | USP8 block | OTUD3 block | UCHL1 inh | USP7 block | USP10 block
Cc1cccc(C(=O)NCCc2nc3ccccc3n2Cc2ccccc2F)c1 | -0.4 | 0.8 | 3.2 | -68.4 | 6.7
COc1ccc(O)c(C(=O)OCc2cc(=O)oc3ccc4ccccc4c23)c1 | 36.7* | -31.8 | 1.2 | 1.6 | -3.6
CCOc1ccccc1-c1cc(NC(=O)c2cc3ccc4cccnc4c3[nH]2)on1 | 69.1* | 29.9 | 1.4 | 14.9 | 53.1*
O=C(NC1CCCCC1)c1c(-c2ccc(F)cc2)c2c3n(c(-c4ccc(F)cc4)cn13)CCCC2 | -28.6 | -30.3 | 1.5 | -10.5 | -4.9
O=C(Nc1cc2c3c(c1)CC(=O)N3CCC2)c1ccc(F)cc1 | 32.6* | -4.3 | -0.6 | -1.2 | -1.2
O=c1c2cc3c(=O)n(-c4ccccn4)ccc3nc2ccn1Cc1ccccc1 | 7.9 | -0.8 | 0.8 | 7.9 | -0.9
Nc1ccccc1SC(CC(=O)c1ccc(Cl)cc1)c1ccsc1 (stereo not drawn) | 72.7* | 6.3 | 0.7 | -4.8 | 7.1
O=C1CN(C(=O)COc2ccc(F)cc2Cl)c2ccccc2N1 | -0.9 | -7.3 | -6.5 | -11.3 | -3.1
COc1cccc(-c2cc(CN3CCOCC3)[nH]n2)c1 | -141.8 | -1.6 | 1.2 | 0.0 | -0.1
O=C(CCCn1c(=O)c2sccc2n(Cc2ccc(F)cc2)c1=O)NCc1ccco1 | 33.0* | 9.1 | 1.3 | -25.4 | 1.5
Cc1ccccc1NC(=O)CSc1nnc2ccc(C(=O)NCc3ccccc3)cn12 | 45.3* | -1.8 | -3.0 | -5.3 | -1.3
Cc1ccc(-c2nnn(CC(=O)N(c3ccc(C4CCCCC4)cc3)C(C(=O)NC3CCCCC3)c3ccc(F)cc3)n2)o1 (stereo not drawn) | 0.2 | 5.5 | -6.0 | 6.5 | 4.6
Cc1cc(C)n2cc(-c3sccc3Cl)c(C#N)c2n1 | -169.6 | -13.0 | -1.5 | -0.4 | -0.8
Clc1ccc(CN2CCc3nc(Nc4ccc5c(c4)OCO5)ncc3C2)cc1 | 30.1* | -8.9 | 9.1 | -10.7 | 6.4
CCc1nc2c(c(C(=O)NCc3cccnc3)n1)OCCO2 | -5.5 | 1.0 | -3.2 | -3.2 | 0.1
O=C(N[C@@H]1C[C@@H](Oc2cccc(F)c2)[C@H](O)[C@H]1O)c1ccccc1F | 4.3 | 25.8 | -0.7 | 1.0 | 0.0
O=C(Cn1c([C@@H]2CCCO2)cc2cccnc21)NCCOc1ccccc1 | 10.2 | -0.1 | 0.7 | 1.3 | 1.2
Cc1ccc(NC(=O)c2ccc3nn(CC(=O)Nc4ccc(F)cc4F)c(=O)n3c2)cc1 | 57.1* | 15.4 | -0.7 | 16.5 | 3.0
N#Cc1ccc(CNC(=O)[C@@H]2Cc3nc[nH]c3CN2Cc2ccc(C(=O)O)cc2)cc1 | 1.4 | -5.0 | -5.6 | -6.9 | -1.3
O=C(NCC(=O)N1CCc2[nH]c3ccccc3c2C1)c1ccc(F)cc1 | -14.5 | -48.4 | -20.0 | -22.4 | -3.4
COc1cc(Cl)c(C)cc1NC(=O)Cn1c(=O)n(CC(=O)NCc2ccco2)c(=O)c2ccccc21 | 63.5* | 40.4* | 8.4 | -22.0 | 42.6*
COc1ccc(NC(=O)Cn2c(=O)n(CCC(=O)N3CC=C(c4ccccc4)CC3)c(=O)c3ccccc32)cc1Cl | 0.0 | -0.8 | 0.3 | 1.7 | 3.0
